This assay deals with Voltage-dependent N-type calcium channel subunit alpha-1B (Homo sapiens) (UniProt Q00975). Briefly: inhibitors of Mint1-CaV2.2 protein interaction, biochemical, HTRF (AID 2073). To be noted: at 20 µM, stronger effect = higher value. (In general: In TR-FRET formats the signal depends on donor and acceptor labels being close together.)
Setting [1] is: measured here: average of repeat tests.

The campaign covered roughly 290,000 compounds. About 570 (0.2%) were called active. Roughly 1% stayed inconclusive and do not appear here. No stated cut-off is given here; in the data, active means inhibition mostly above about 51% (no sharp cut-off); inconclusive means no clear call, values can overlap the other calls; inactive means mostly below about 53%. The list comes from a sample in which actives are over-represented; it also holds similar structures and randomly drawn compounds.

Here are results for 60 compounds from PubChem BioAssay AID2073 (Sanford-Burnham Center for Chemical Genomics, 2009).

Voltage-dependent N-type calcium channel subunit alpha-1B (Homo sapiens), sequence (Q00975 whole entry, looked up): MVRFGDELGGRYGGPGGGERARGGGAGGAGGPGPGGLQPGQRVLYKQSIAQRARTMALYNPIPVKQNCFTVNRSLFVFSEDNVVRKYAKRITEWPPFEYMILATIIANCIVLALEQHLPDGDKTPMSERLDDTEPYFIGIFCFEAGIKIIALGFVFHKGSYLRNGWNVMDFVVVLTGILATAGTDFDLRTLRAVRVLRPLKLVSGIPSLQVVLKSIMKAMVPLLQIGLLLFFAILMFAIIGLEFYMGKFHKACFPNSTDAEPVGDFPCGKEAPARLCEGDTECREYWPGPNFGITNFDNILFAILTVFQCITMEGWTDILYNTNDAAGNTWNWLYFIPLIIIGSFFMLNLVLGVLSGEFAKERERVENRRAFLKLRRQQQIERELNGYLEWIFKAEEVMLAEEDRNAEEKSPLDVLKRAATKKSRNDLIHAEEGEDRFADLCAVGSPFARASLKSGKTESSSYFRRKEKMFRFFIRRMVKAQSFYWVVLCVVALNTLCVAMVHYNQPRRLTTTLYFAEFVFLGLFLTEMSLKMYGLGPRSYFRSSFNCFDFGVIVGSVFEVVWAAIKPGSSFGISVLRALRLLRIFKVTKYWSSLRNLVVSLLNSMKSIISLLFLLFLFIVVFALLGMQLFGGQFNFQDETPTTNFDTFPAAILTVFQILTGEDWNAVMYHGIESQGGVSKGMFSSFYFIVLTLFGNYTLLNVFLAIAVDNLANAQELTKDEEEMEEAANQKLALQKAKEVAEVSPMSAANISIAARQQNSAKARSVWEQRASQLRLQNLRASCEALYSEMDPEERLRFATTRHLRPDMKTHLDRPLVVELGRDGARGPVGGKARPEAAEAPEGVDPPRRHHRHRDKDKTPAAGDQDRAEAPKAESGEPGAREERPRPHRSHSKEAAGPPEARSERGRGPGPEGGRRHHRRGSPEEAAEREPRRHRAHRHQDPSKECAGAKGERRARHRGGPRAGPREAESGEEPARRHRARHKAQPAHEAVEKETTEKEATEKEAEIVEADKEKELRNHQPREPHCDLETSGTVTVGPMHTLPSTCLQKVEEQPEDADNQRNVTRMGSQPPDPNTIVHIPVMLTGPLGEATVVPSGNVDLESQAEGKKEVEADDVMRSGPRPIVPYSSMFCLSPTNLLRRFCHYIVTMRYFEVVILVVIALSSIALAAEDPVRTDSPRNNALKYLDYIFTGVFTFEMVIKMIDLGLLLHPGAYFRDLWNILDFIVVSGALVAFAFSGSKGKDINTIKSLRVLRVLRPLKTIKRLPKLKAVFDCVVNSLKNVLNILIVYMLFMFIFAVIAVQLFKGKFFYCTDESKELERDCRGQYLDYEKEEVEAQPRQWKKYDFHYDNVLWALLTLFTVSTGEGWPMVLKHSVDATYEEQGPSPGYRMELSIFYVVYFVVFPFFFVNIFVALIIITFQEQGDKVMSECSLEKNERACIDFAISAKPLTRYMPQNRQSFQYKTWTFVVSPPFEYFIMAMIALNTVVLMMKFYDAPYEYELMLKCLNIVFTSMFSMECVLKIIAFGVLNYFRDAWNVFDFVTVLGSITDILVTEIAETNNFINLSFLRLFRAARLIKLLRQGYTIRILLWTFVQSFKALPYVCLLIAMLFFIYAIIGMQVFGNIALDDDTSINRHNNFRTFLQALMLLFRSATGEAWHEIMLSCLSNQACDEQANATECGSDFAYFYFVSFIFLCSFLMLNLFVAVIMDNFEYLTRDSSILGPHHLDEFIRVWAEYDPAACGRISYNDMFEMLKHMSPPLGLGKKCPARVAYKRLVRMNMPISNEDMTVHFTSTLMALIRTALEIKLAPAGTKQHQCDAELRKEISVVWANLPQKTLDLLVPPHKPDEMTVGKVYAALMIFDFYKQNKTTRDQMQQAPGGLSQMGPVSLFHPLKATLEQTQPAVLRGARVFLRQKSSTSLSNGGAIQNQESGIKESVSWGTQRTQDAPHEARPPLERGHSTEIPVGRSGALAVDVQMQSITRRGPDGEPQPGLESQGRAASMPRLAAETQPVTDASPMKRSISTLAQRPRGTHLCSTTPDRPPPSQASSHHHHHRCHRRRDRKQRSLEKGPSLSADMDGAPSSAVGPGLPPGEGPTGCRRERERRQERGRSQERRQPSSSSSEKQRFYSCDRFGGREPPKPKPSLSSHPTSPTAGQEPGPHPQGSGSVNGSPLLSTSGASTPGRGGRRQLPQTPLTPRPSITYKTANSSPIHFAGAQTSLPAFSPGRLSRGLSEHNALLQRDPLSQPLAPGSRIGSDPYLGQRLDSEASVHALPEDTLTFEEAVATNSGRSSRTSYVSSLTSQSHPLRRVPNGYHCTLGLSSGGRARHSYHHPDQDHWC

What is called inhibition is the change of the read-out against control, counted positive when it falls. For `Cc1ccc2oc(-c3ccc(NC(=O)c4ccc5c(c4)OCO5)cc3)nc2c1`, the inhibition was 6.7% (inactive).

On to `Cc1ccc(C(=S)NCS(=O)(=O)c2ccc(C)cc2)cc1`, for which the inhibition is 28% (inactive).

With `Cc1ncc(CO)c(/C=N/NC(=S)Nc2cccc(Cl)c2)c1O`, the inhibition was 53.7% (active).

Regarding `O=C(O)CSC(C(=O)Nc1ccc(Br)cc1)c1ccc(Cl)cc1` (configuration not stated), the inhibition is 9.9% (inactive).

As for `c1coc(CN=C2NC(=NCc3ccco3)c3ccccc32)c1`, the inhibition is 18.7% (inactive).

As for `CC1(C)OC(=O)C(=CNc2ccccc2)C(=O)O1`, the inhibition was -0.4% (inactive).

With `CN(N)c1nc(-c2ccccc2)cc(-c2ccccc2)n1`, the inhibition is -4.2% (inactive).

With `COc1cc(/C=N/N=C(/C(=O)c2ccccc2)c2ccccc2)cc(OC)c1O`, the inhibition was -2.5% (inactive).

Regarding `COc1ccc(NC2CCCN(C(=O)c3csc(C(C)C)n3)C2)cc1OC` (configuration not stated), the inhibition is -10% (inactive).

For `Cc1cccc(Oc2sc(C(=O)c3ccccc3)c(N)c2C#N)c1C`, the inhibition is 4.2% (inactive).

As to `COc1ccc(N=c2ssnc2Cl)cc1`, the inhibition was 27.4% (inactive).

As to `CCCCc1ccc(-c2csc(/C(C#N)=C\c3ccco3)n2)cc1`, the inhibition was 57.8% (active).

Take `CCOC(=O)C1CCCN(C(=O)CC(C)c2ccccc2)C1` (configuration not stated): the inhibition is -3.1% (inactive).

As for `O=C(NCc1ccccc1)c1sc(=S)n2c1[nH]c(=O)c1ccccc12`, the inhibition was -8.6% (inactive).

Take `O=C(Nc1ccc2c(c1)OCCO2)c1cccc(Br)c1`: the inhibition is -4.4% (inactive).

For the compound `NC(=O)C1CCN(CC(=O)c2c[nH]c3ccc(F)cc23)CC1`, the inhibition is 1.6% (inactive).

For the compound `COc1ccc(CCNCC(=O)Nc2c(C)cc(C)cc2C)cc1OC`, the inhibition is -6.8% (inactive).

In the case of `CC(Oc1ccc(F)cc1Br)c1nc2ccccc2c(=O)[nH]1` (configuration not stated), the inhibition is 10.2% (inactive).

As to `O=C(O)c1cccnc1-c1ncccc1C(=O)O`, the inhibition is -7.6% (inactive).

For `CCOC(=O)c1ccc(N=NN(C)C)cc1`, the inhibition is -7% (inactive).

Regarding `O=C(Nc1nc(-c2ccco2)c(-c2ccco2)s1)C1CCC1`, the inhibition is 58.1% (inactive). Further, the inhibition under setting [1] is 1.4%.

`O=S1(=O)CCC(n2nccc2-c2ccccc2)C1` (configuration not stated): the inhibition is -2.9% (inactive).

As for `N#Cc1ccc(N=c2ssnc2Cl)cc1`, the inhibition is 44.2% (inactive).

As for `Cc1ccc(NC(=O)Cn2c(C)cc(C)c(C#N)c2=O)c(Cl)c1`, the inhibition is 2.7% (inactive).

For the compound `CCC(=O)Nc1ccc(C(=O)CSc2nc3ccc(C)cc3[nH]2)cc1`, the inhibition was 32.1% (inactive).

Consider `O=C1CC(c2ccco2)Cc2nc(Nc3nc(-c4ccccc4)c4ccccc4n3)ncc21` (configuration not stated), for which the inhibition is 52.4% (active).

Take `Cc1cc2ccccn2c1C(=O)c1ccc(N/N=C/c2ccc(C(=O)O)cc2)c([N+](=O)[O-])c1`: the inhibition was 69.4% (active).

With `COc1cccc(CC(Cc2nc3ccccc3[nH]2)c2nc3ccccc3[nH]2)c1` (configuration not stated), the inhibition was 4.4% (inactive).

On to `CCOC(=O)C1CCN(C(=O)CN(c2ccc3c(c2)OCCO3)S(C)(=O)=O)CC1`, for which the inhibition was -9.6% (inactive).

For the compound `O=C(/C=C/c1ccco1)Nc1nc(-c2ccccc2)cs1`, the inhibition is 26.4% (inactive).

Regarding `O=C(COc1ccccc1Cl)c1ccc[nH]1`, the inhibition was 53.6% (active).

`COC(=O)c1cc(O)c(O)c(O)c1`: the inhibition is -68.3% (inactive).

For the compound `CCCCc1nc2sc3c(=O)n(N)cnc3c2c2c1CCCC2`, the inhibition is 8.9% (inactive).

In the case of `N#CCCN1CCCN(CCC#N)CCN(CCC#N)CCCN(CCC#N)CC1`, the inhibition was -13.6% (inactive).

On to `O=[N+]([O-])c1cc(Cl)ccc1N1CCCC1`, for which the inhibition is -1.5% (inactive).

On to `Cc1nnc(N/N=C\c2ccc(-c3ccccc3[N+](=O)[O-])o2)n1N`, for which the inhibition is 45% (inactive).

Consider `CCOC(=O)C(O)(CC(=O)c1ccc(OC)cc1)C(F)(F)F` (configuration not stated), for which the inhibition is -6.5% (inactive).

With `O=C(O/N=C(\c1ccccc1)c1ccncc1)c1ccccc1F`, the inhibition was -7.6% (inactive).

As for `O=C(Nc1ccc(C2=NCCN2)cc1)c1ccc(C(=O)Nc2ccc(C3=NCCN3)cc2)c(Cl)c1`, the inhibition is 51.6% (active).

As for `O=C(Nc1ccc2oc(-c3ccccc3F)nc2c1)c1ncn[nH]1`, the inhibition is 2.6% (inactive).

As for `CCOc1ccc(C(=O)NCC(=O)OCC(=O)c2ccc3c(c2)-c2ccccc2C3)cc1`, the inhibition is 18.8% (inactive).

With `O=C(NCCCN1CCOCC1)c1sc2cc([N+](=O)[O-])ccc2c1Cl`, the inhibition is 67.7% (active).

Regarding `O=[N+]([O-])c1ccc(O)c(C=Nc2cccc3ccccc23)c1`, the inhibition was -35.1% (inactive).

Turning to `N#C/C(=C/c1ccc(N2CCOCC2)o1)c1ccc(Br)cc1`, the inhibition is 39.6% (inactive).

With `CCOC(=O)c1ccc2c(c1)C1C=CCC1C(C(=O)O)N2` (configuration not stated), the inhibition is 31% (inactive).

As to `c1cnc(-c2noc(CN3CCN(C4C5CC6CC(C5)CC4C6)CC3)n2)cn1` (configuration not stated), the inhibition was -1.9% (inactive).

As to `N=C1C(c2nc(-c3ccc(Br)cc3)cs2)=C(O)CN1NC(=O)c1ccc([N+](=O)[O-])cc1`, the inhibition is 34.5% (inactive).

In the case of `CCOc1ccc(S(=O)(=O)NCc2cccnc2)cc1C(C)C`, the inhibition is 1.4% (inactive).

`O=C(Nc1ccccc1)c1ccc2nc(-c3ccco3)c(-c3ccco3)nc2c1`: the inhibition was 57.1% (inactive). Besides, the inhibition under setting [1] is -4.3%.

As for `COC(=O)Nc1nc2ccc(-c3n[nH]c(=O)c4ccccc34)cc2[nH]1`, the inhibition is -0.4% (inactive).

As for `Cc1[nH]n(-c2ccccc2)c(=S)c1C=Nc1cccc([N+](=O)[O-])c1`, the inhibition is 34.3% (inactive).

Consider `O=C(Cc1n[nH]c(=O)c2ccccc12)NC(c1ccccc1)c1ccccc1`, for which the inhibition is 1.8% (inactive).

`COc1ccc(Cn2c3nc4ccccc4nc3c3c(=O)n(Cc4ccco4)c(C)nc32)cc1`: the inhibition is 18.4% (inactive).

`O=c1cc2c(=O)oc3cc(O)c(O)oc3c2c(O)c1O`: the inhibition is 70% (active).

Regarding `CC(=O)c1sc2nc(CSc3nnnn3-c3ccccc3)[nH]c(=O)c2c1C`, the inhibition was 80.6% (active).

For `O=C1C(Cl)=C(NC(=O)c2ccccc2)C(=O)C(Cl)=C1NC(=O)c1ccccc1`, the inhibition was 81.8% (active).

For the compound `Cc1ccc(NS(=O)(=O)c2cc([N+](=O)[O-])ccc2N/N=C/c2sc(N3CCOCC3)nc2-c2ccccc2)c(C)c1`, the inhibition was 31.1% (inactive).

As to `CC(C)c1csc(CN2CCN(Cc3ccccc3)C(CCO)C2)n1` (configuration not stated), the inhibition was 11.5% (inactive).

As to `Cc1ccc(C)c(SCC(=O)NC(=O)Nc2ccc3c(c2)OCCO3)c1`, the inhibition was 1.2% (inactive).

As for `COc1cccc(N=c2oc3ccccc3cc2-c2nc3ccccc3[nH]2)c1`, the inhibition was 17.1% (inactive).
